Reference: PubChem BioAssay AID1159580 (chemical genetic matrix, 2015)
Several values for one entry are separate records, joined by “and”; a condition that tells them apart may be missing. Equal values may be shown once. The whole screen tested about 5,500 compounds, of which about 2,000 (36%) were called active. Roughly 18% stayed inconclusive and do not appear here. No stated cut-off is given here; in the data, active means normalized growth mostly below about 0.91 (no sharp cut-off); inconclusive means no clear call, values can overlap the other calls; inactive means mostly above about 0.92. This is one part of the list.

Experiment: chemical genetic growth profiling, strain panel (AID 1159580);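 further: tested at 20 µM; growth read once vehicle control cultures reached saturation at 30 °C; 1 = growth at the plate median or of vehicle wells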
Details: S. cerevisiae deletion strains, growth OD

Measured: normalized growth

Cc1cccc(C)c1NC1=NCCCS1
inactive: locus YAL013W, strain DEP1, stronger effect = lower value 0.999 | locus YAL021C, strain ccr4, stronger effect = lower value 1.03 | locus YAL026C, strain drs2, stronger effect = lower value 0.986 | locus YAL030W, strain snc1, stronger effect = lower value 1 | locus YAL040C, strain CLN3, stronger effect = lower value 0.978 | locus YBL061C, strain skt5, stronger effect = lower value 1 | locus YBR009C, strain hhf1, stronger effect = lower value 1.02 | locus YBR021W, strain FUR4, stronger effect = lower value 0.99 | locus YBR023C, strain chs3, stronger effect = lower value 1.02 | locus YBR171W, strain sec66, stronger effect = lower value 1.02 | locus YBR229C, strain ROT2, stronger effect = lower value 1 | locus YBR231C, strain swc5, stronger effect = lower value 0.997 | locus YBR279W, strain paf1, stronger effect = lower value 1 | locus YCL011C, strain gbp2, stronger effect = lower value 1.02 | locus YCL016C, strain dcc1, stronger effect = lower value 1 | locus YCL029C, strain bik1, stronger effect = lower value 0.974 | locus YCL061C, strain MRC1 (second series), stronger effect = lower value 1.01 | locus YCL061C, strain MRC1, stronger effect = lower value 1 | locus YCL069W, strain vba3, stronger effect = lower value 1 | locus YCR088W, strain abp1, stronger effect = lower value 1 | locus YDL005C, strain med2, stronger effect = lower value 0.995 | locus YDL035C, strain GPR1, stronger effect = lower value 0.979 | locus YDL040C, strain nat1, stronger effect = lower value 1 | locus YDL074C, strain BRE1, stronger effect = lower value 1.03 | locus YDL101C, strain DUN1, stronger effect = lower value 1 | locus YDL134C, strain PPH21, stronger effect = lower value 0.982 | locus YDL185W, strain tfp1, stronger effect = lower value 0.947 | locus YDL192W, strain arf1, stronger effect = lower value 0.987 | locus YDR001C, strain nth1, stronger effect = lower value 1.01 | locus YDR069C, strain doa4, stronger effect = lower value 1.02 | locus YDR101C, strain arx1, stronger effect = lower value 0.995 | locus YDR137W, strain rgp1, stronger effect = lower value 1 | locus YDR150W, strain NUM1, stronger effect = lower value 0.996 and 1.01 | locus YDR159W, strain sac3, stronger effect = lower value 0.991 | locus YDR162C, strain NBP2, stronger effect = lower value 0.97 | locus YDR195W, strain ref2 0.977 | locus YDR297W, strain sur2, stronger effect = lower value 1.01 | locus YDR318W, strain mcm21, stronger effect = lower value 0.972 | locus YDR334W, strain swr1, stronger effect = lower value 1.01 | locus YDR335W, strain msn5, stronger effect = lower value 1.01 | locus YDR363W, strain ESC2, stronger effect = lower value 1.02 | locus YDR388W, stronger effect = lower value 0.994 | locus YDR392W, strain spt3, stronger effect = lower value 1.01 | locus YDR502C, strain sam2, stronger effect = lower value 0.991 | locus YEL003W, strain gim4, stronger effect = lower value 1.01 | locus YEL037C, strain rad23, stronger effect = lower value 1.01 | locus YEL061C, strain CIN8 (second series), stronger effect = lower value 1.01 | locus YEL061C, strain CIN8, stronger effect = lower value 1 | locus YER002W, strain NOP16, stronger effect = lower value 1.01 | locus YER015W, strain faa2, stronger effect = lower value 1.01 | locus YER016W, strain bim1, stronger effect = lower value 1.01 | locus YER110C, stronger effect = lower value 0.976 | locus YER111C, strain swi4, stronger effect = lower value 1.01 | locus YER155C, strain BEM2 (second series), stronger effect = lower value 1.01 | locus YER155C, strain BEM2, stronger effect = lower value 0.995 | locus YER167W, strain BCK2, stronger effect = lower value 0.99 | locus YFR010W, strain ubp6, stronger effect = lower value 1.02 | locus YGL078C, strain dbp3, stronger effect = lower value 0.983 | locus YGL086W, strain mad1, stronger effect = lower value 0.998 | locus YGL167C, strain pmr1, stronger effect = lower value 1.01 | locus YGL173C, strain kem1, stronger effect = lower value 1.01 | locus YGL227W, strain vid30, stronger effect = lower value 1 | locus YGL240W, strain doc1, stronger effect = lower value 0.992 | locus YGL248W, strain PDE1, stronger effect = lower value 1.01 | locus YGL253W, strain hxk2, stronger effect = lower value 1.01 | locus YGR135W, strain pre9, stronger effect = lower value 0.967 | locus YGR229C, strain SMI1, stronger effect = lower value 0.996 | locus YGR252W, strain gcn5, stronger effect = lower value 1 | locus YHR013C, strain ard1, stronger effect = lower value 1.01 | locus YHR027C, strain rpn1, stronger effect = lower value 0.992 | locus YHR030C, strain SLT2, stronger effect = lower value 0.995 and 1.02 | locus YHR079C, strain IRE1 (second series), stronger effect = lower value 0.981 | locus YHR079C, strain IRE1, stronger effect = lower value 1.04 | locus YHR094C, strain hxt1, stronger effect = lower value 0.989 | locus YHR129C, strain ARP1, stronger effect = lower value 0.988 | locus YHR142W, strain chs7, stronger effect = lower value 1.01 | locus YHR200W, strain rpn10, stronger effect = lower value 0.96 | locus YIL066C, strain RNR3, stronger effect = lower value 1 | locus YIL073C, strain SPO22, stronger effect = lower value 0.86 | locus YIL125W, strain kgd1, stronger effect = lower value 0.987 | locus YIR030C, strain dcg1, stronger effect = lower value 0.975 | locus YJL092W, strain hpr5, stronger effect = lower value 1 | locus YJL095W, strain BCK1 (second series), stronger effect = lower value 1 | locus YJL095W, strain BCK1, stronger effect = lower value 1.03 and 1.04 | locus YJL115W, strain asf1, stronger effect = lower value 1.01 | locus YJL129C, strain trk1, stronger effect = lower value 1 | locus YJL134W, strain LCB3, stronger effect = lower value 0.994 | locus YJL154C, strain vps35, stronger effect = lower value 1.01 | locus YJL164C, strain tpk1, stronger effect = lower value 1.01 | locus YJL166W, strain qcr8, stronger effect = lower value 1.01 | locus YJL168C, strain set2, stronger effect = lower value 0.99 | locus YJL187C, strain SWE1 (second series), stronger effect = lower value 1.03 | locus YJR043C, strain POL32, stronger effect = lower value 1.02 | locus YJR066W, strain TOR1, stronger effect = lower value 0.955
